# Measured values: the supplement of paper PMC6555819
# Columns and labels:
# Test in all cases: PBM binding z-score (relative to random genomic background probes); higher = stronger binding; sequences stand for … in GC…GCGATTGACAGCGTAGAATGAAGG
# [1] = tested on: FXR:RXRa (NR concentration 270 nM, RXRa partner concentration 90 nM)
# Method in brief: (§1)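 The probes on custom Agilent 4×180K protein-binding microarrays were double-stranded, with 34-nt variable regions bearing direct-repeat seeds, single-nucleotide variants, half-site ablations and random human genomic background sequences. Incubation lasted 1 h with ligand-free nuclear receptor dimers in PBS pH 7.4, 2% milk, 0.02% Triton X-100, 1 mM DTT, 0.2 mg/mL BSA and 0.4 mg/ml salmon testes DNA. Antibodies against each partner (one per run) detected bound dimers, and fluorescence scans were regression-normalized. Binding z-scores take the random background probes as reference.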
# [2] = tested on: LXRa:RXRa (NR concentration 270 nM, RXRa partner concentration 90 nM)
# Method in brief: as §1
# [3] = tested on: LXRa homodimer (NR concentration 270 nM)
# Method in brief: as §1
# [4] = tested on: LXRb:RXRa (NR concentration 270 nM, RXRa partner concentration 90 nM)
# Method in brief: as §1
# [5] = tested on: LXRb homodimer (NR concentration 270 nM)
# Method in brief: as §1
# [6] = tested on: PPARa:RXRa (NR concentration 270 nM, RXRa partner concentration 90 nM)
# Method in brief: as §1
# [7] = tested on: PPARg:RXRa (NR concentration 180 nM, RXRa partner concentration 90 nM)
# Method in brief: as §1
# [8] = tested on: PPARg:RXRa 270nM:90nM, anti-RXR (NR concentration 270 nM, RXRa partner concentration 90 nM)
# Method in brief: as §1
# [9] = tested on: PPARg:RXRa 30nM:10nM, anti-RXR (NR concentration 30 nM, RXRa partner concentration 10 nM)
# Method in brief: as §1
# [10] = tested on: PPARg:RXRa 90nM:30nM, anti-RXR (NR concentration 90 nM, RXRa partner concentration 30 nM)
# Method in brief: as §1
Sequence,PBM binding z-score [1],PBM binding z-score [2],PBM binding z-score [3],PBM binding z-score [4],PBM binding z-score [5],PBM binding z-score [6],PBM binding z-score [7],PBM binding z-score [8],PBM binding z-score [9],PBM binding z-score [10]
CGAACGAGGGCACGAGTTGATAGCAAATGCCGAT,0.992,0.567,-0.547,0.453,-0.624,2.28,2.4,1.99,0.448,1.44
CCTACTGGGCCAAAGGTCATTGAATCCAATGCTC,4.76,5.09,3.62,4.91,0.849,6.45,11.2,9.74,10.1,10.8
GCGACTGGGGAATCAGCAGGTTACCATAACTTAA,-0.766,-0.57,-0.287,0.0771,-1.25,0.0843,0.0906,-0.19,-0.448,-0.292
CCGACTGGGGCATAAGGTTACCATTAGCCAGCCC,0.294,0.416,-0.399,0.617,-1.38,1.85,2.02,3.12,0.689,2.57
CTCGAAAGGTCGGTTGAGGTGAGTATTCGGATAA,2.94,1.75,-0.326,1.32,-0.125,2.56,-0.124,1.15,0.0232,0.23
TCTAGGTGGTCACGGAGGTCACACACGACGGGTA,3.81,3.68,2.06,3.28,0.0895,4.01,3.58,4.2,3.06,3.96
TCTGCGAGGTCAACGATGGTCAGCTAATCTGCTA,6.96,5.84,1.07,4.75,1.01,5.65,5.8,6.12,3.37,4.91
TCGAGTAGGTTACCAAAGGGGCATTCAGCTTTCT,0.363,3.05,-0.577,1.61,-0.557,1.41,0.576,1.33,0.963,1.22
TCATATAGTTAAACAGGTGAAAGTCCGTAAGTTA,1.06,1.1,0.478,1.1,0.356,1.7,1.25,2.68,4.38,3.42
AGAAAGAGGTTAAGATCAGGGAAACAGAATACAT,2.5,2.43,0.396,2.31,0.766,3.66,2.06,1.89,1.05,1.34
ATCTCTAGGTAAAGTTCAGGGAAAGATCGATAGA,1.49,2.4,1.88,1.58,1.03,2.86,3.53,4.62,2.77,4.35
TCATATAGGTAAGGGTGAAAGTCGAACGATATGA,0.857,0.803,-0.00999,0.694,-0.563,2.47,2.7,3.29,3.87,3.72
CCTATTAGTTGACCATAAGGGCAGCCGAAGCTCG,0.542,-0.0359,0.036,0.218,0.392,0.0636,0.126,0.442,-0.292,-0.0917
CGTCAAAGTTCAACTAAGGTAACGTAGAGCACGC,7.03,5.95,4.18,4.04,1.71,5.1,5.31,5.6,2.54,4.47
CTTAGCAGGCCAATCTGGGTCACTCAAGGCTTGA,0.29,1.18,-0.362,0.386,-0.93,3.08,2.4,2.51,-0.0201,1.43
ACAGACAGGTGATGCAGGTAACTCAGGCTATCAT,-0.0955,-0.176,-0.459,-0.222,-0.442,0.00895,0.577,-0.188,-0.309,-0.256
AATACAGGGTCATCGTAGGCCAGAGAACGCACAG,7.44,6.64,2.11,4.8,1.09,6.16,7.11,6.17,2.74,5.08
CATCAAAGTTCAACTAAGGTAACGTAAAGCACGC,7.36,6.82,5.03,4.54,3.07,5.03,3.96,4.67,2.12,3.32
CCTACTGGGCCATTCAGTGGTCATTGATCATATG,-0.271,-0.187,-0.281,-0.498,-0.602,0.355,0.304,0.661,-0.571,0.191
CCTAGCAGGCGAATCTGGGTCACTCAAGGCTTGA,0.211,0.262,-0.449,0.236,-0.934,3.11,2.47,2.62,-0.139,1.64
CCTTACGGGTCACTGACAGGTTATCGCATTTGGA,5.35,4.35,0.422,3.38,0.0444,5.12,4.53,4.36,1.04,2.96
CCTCCTGGGCCAAAGGTCATTGATTCCAATGCTC,4.65,5.11,3.68,4.79,0.666,5.6,9.24,8.76,10.1,10.1
CGACCTAGGTCAAGGACAGTGAATCTCCGCACGC,4.5,2.95,-0.0211,2.07,-0.684,3.94,3.55,3.19,0.64,1.86
GTACCAAAGTGAATAGGTCGTTGATGAGTAGGCG,-0.437,-0.179,0.178,-0.156,-0.573,0.468,0.56,0.234,0.0456,-0.0827
